Data: PubChem BioAssay (EPA / NIEHS)
Records with an inconclusive call do not appear. Active and inactive are the calls of the source. How the source made its calls: active means hit-call score of the fitted dose curve at least 0.9, where 1 is the maximum; inconclusive means response in the unintended direction; inactive means score below 0.9.

Target: Bile acid receptor (Homo sapiens) (UniProt Q96RI1)
Assay: ATG_FXR_TRANS: Attagene TRANS-FACTORIAL HepG2 Assay for Farnesoid X Receptor (FXR) (AID 2282979);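 further: hits raise reporter mRNA above DMSO so AC50 marks FXR activation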
Settings: HepG2 Attagene TRANS FXR-GAL4 reporter transcription
Summary of the method: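 Read-out: fluorescent reporter transcripts quantified by capillary electrophoresis after RT-PCR of total RNA. Source cells were HepG2 transiently carrying chimeric NR-GAL4 plus GAL4-UAS reporter units, dosed 24 h. Activity fitted upward relative to DMSO baseline.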

Bile acid receptor (Homo sapiens), sequence (Q96RI1 whole entry, looked up): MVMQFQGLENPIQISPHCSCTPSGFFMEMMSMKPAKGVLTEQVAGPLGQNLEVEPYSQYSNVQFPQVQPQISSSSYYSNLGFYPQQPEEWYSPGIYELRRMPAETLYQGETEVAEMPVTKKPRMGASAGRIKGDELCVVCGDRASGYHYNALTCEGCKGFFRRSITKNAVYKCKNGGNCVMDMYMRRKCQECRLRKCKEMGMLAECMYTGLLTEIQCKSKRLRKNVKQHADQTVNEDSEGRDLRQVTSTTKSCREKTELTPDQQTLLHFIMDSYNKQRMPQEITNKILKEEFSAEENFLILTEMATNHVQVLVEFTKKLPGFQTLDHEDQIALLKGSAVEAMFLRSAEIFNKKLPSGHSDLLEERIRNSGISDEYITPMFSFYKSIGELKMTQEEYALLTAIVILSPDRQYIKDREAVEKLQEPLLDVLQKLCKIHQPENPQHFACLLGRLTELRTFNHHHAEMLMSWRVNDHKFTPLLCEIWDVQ

Structure (SMILES) | outcome
Cl/C=C\C[N+]12CN3CN(CN(C3)C1)C2 | inactive
ClCc1cccnc1 | inactive
ClC1(Cl)C2(Cl)C3(Cl)C4(Cl)C(Cl)(Cl)C5(Cl)C3(Cl)C1(Cl)C5(Cl)C24Cl (stereo not drawn) | inactive
ClC1=C(Cl)[C@]2(Cl)[C@@H]3[C@@H](Cl)[C@@H](Cl)C[C@@H]3[C@@]1(Cl)C2(Cl)Cl | inactive
CN(C)P(=O)(N(C)C)N(C)C | inactive
CCN1CCC2(CC1)COc1cc3c(cc12)N(C(=O)c1ccc(-c2ccc(-c4nnc(C)o4)cc2C)cc1)CC3 | inactive
O=C(O)C(F)(F)C(F)(F)C(F)(F)C(F)(F)C(F)(F)C(F)(F)C(F)(F)C(F)(F)C(F)(F)C(F)(F)F | inactive
CC(C)c1ccc(CO)cc1 | inactive
CCC(C)c1cccc(C(C)CC)c1O (stereo not drawn) | inactive
O=C(c1ccccc1)C(Cl)Cl | inactive
COC[C@H](C)N(C(=O)CCl)c1c(C)csc1C | inactive
Oc1cccc2cccnc12 | inactive
CC(C)C1CCC(Cc2ccc(Cl)cc2)C1(O)Cn1cncn1 (stereo not drawn) | inactive
